Experimental findings from PubChem BioAssay (NCATS) are described below.

Records with an inconclusive call do not appear. Entries that show only a call come without a potency. Activity calls are given as the source filed them. Calls come from the whole dose curve; as a rule, active = well fitted curve in the direction sought with a large enough effect; inconclusive = small, poorly fitted or top-dose-only effect, or another doubt; inactive = no such curve, though single readings can be large; an effect the other way counts as inactive or inconclusive.

The target in assay [1] is Aldehyde dehydrogenase, mitochondrial (Homo sapiens) (UniProt P05091). The assay is described as follows: qHTS for Inhibitors of the Aldehyde Dehydrogenase Family (ALDH2) Primary screen (AID 2061308). Note: nearly all actives have a fitted effect of over 55% in size.
Assay [2] deals with Retinaldehyde dehydrogenase 3 (Homo sapiens) (UniProt P47895). The assay is described as follows: qHTS for Inhibitors of the Aldehyde Dehydrogenase Family (ALDH1A3) Primary screen (AID 2061315). (In general: qHTS replaces the single test concentration by a dilution series.)

For `O=C(O)c1ccc2c(c1)C(=O)N([C@]1(C(=O)O)CC1c1ccccc1)C2=O` (stereo partly specified), the Potency result in assay [1] and in assay [2] was “inactive” throughout.

Regarding `c1ccc(C2Nc3cccc4cccc(c34)N2)cc1`, the Potency result in assay [1] and in assay [2] was “inactive” in each case.

Take `Oc1ccc(CCc2c(F)cccc2F)c2cccnc12`: the Potency entry in assay [1] and in assay [2] was “inactive” throughout.

Regarding `O=S(=O)(Nc1cnc2ccccc2c1)c1ccc(NCc2cccc(Cl)c2O)cc1`, the Potency entry in assay [1] and in assay [2] was “inactive” in each case.

`Cc1cc2c(s1)c1cnn(Cc3c(Cl)cccc3Cl)c(=O)c1n2C`: the Potency entry in assay [1] and in assay [2] was “inactive” throughout.

In the case of `NCCCCNc1ncnc2ccc(-c3ccc4c(c3)OCO4)cc12`, the Potency entry in assay [1] and in assay [2] was “inactive” in each case.

Regarding `CC(C)(C)NS(=O)(=O)c1cccc(-c2nnc(SCC(=O)Nc3ccc(C(=O)O)cc3)n2-c2ccc(F)cc2)c1`, the Potency result in assay [1] and in assay [2] was “inactive” each time.

With `CC(=O)Nc1sc2c(c1-c1ncco1)CCNC2`, the Potency result in assay [1] and in assay [2] was “inactive” throughout.

`O=C(OCC#CCSc1nnc(-c2cccc3ccccc23)o1)c1cc(F)c(F)c(F)c1`: the Potency entry in assay [1] and in assay [2] was “inactive” throughout.

`O=C(O)c1ccc(CSc2nnc(-c3cccc([S+](=O)([O-])NC4CCCC4)c3)n2-c2ccccc2)cc1`: the Potency result in assay [1] and in assay [2] was “inactive” in each case.

Take `Cc1cc(C)nc(NC(=S)N2CCN(c3ccc(Cl)cc3S(C)(=O)=O)CC2)c1`: the Potency entry in assay [1] and in assay [2] was “inactive” throughout.

As to `COc1cc(O)c(C(CC(=O)N2CCCC(C(F)(F)F)C2)c2ccc3c(c2)OCO3)c(OC)c1` (stereo unspecified), the Potency entry in assay [1] and in assay [2] was “inactive” in each case.

As to `Cc1cc(N[S+](=O)([O-])c2ccc(NC(=O)Cc3ccc(Cl)nc3)cc2)no1`, the Potency result in assay [1] and in assay [2] was “inactive” in each case.

On to `CCCn1c(C)nc2c(NCCN(C)C)nc(C)nc21`, for which the Potency entry in assay [1] and in assay [2] was “inactive” each time.

As for `O=S(=O)(c1ccc2c(c1)OCCO2)N1CCN(S(=O)(=O)c2cccs2)CC1`, the Potency result in assay [1] and in assay [2] was “inactive” in each case.

Take `C=C1CC2OC(=O)C(=C)C2C(OC(=O)/C(C)=C\C)CC2(C)OC1=CC2=O` (stereo unspecified): the Potency result in assay [1] and in assay [2] was “inactive” throughout.

As for `Cn1cc(C[C@H](C(=O)O)N2C(=O)c3ccc(C(=O)O)cc3C2=O)c2ccccc21`, the Potency entry in assay [1] and in assay [2] was “inactive” throughout.

On to `COc1ccccc1-c1nnc(SCC#CCOC(=O)c2ccc(F)cc2)o1`, for which the Potency result in assay [1] and in assay [2] was “inactive” in each case.

`N#CN1CCC(NC(=O)c2cccc(F)c2)CC1`: the Potency result in assay [1] and in assay [2] was “inactive” in each case.

Regarding `Oc1cc(-c2ccc(N3CCCCC3)nc2)cc2cccnc12`, the Potency result in assay [1] and in assay [2] was “inactive” each time.

As to `O=C(CNC(=O)C1CCCCC1)OC(C(=O)c1ccccc1)c1ccccc1` (stereo unspecified), the Potency entry in assay [1] and in assay [2] was “inactive” in each case.

Consider `Cc1ccc(C)c(SC2=CS(=O)(=O)c3ccccc32)c1`, for which the Potency entry in assay [1] and in assay [2] was “inactive” throughout.

As for `CCCCN(C)C(=O)Cn1nc(-c2cncnc2)ccc1=O`, the Potency entry in assay [1] and in assay [2] was “inactive” in each case.

With `CN(CCc1cccs1)c1ncnc2ccc(-c3ccc4c(c3)OCO4)cc12`, the Potency result in assay [1] and in assay [2] was “inactive” throughout.

Turning to `Cc1cc(C)nc(NC(=S)N2CCN(c3cnc4nccn4c3)CC2)c1`, the Potency entry in assay [1] and in assay [2] was “inactive” throughout.

For the compound `O=C1CCc2cc(S(=O)(=O)Nc3ccc(F)c(Cl)c3)ccc2N1`, the Potency result in assay [1] and in assay [2] was “inactive” each time.

Consider `CC#CC(=O)Nc1ccc2ncnc(Nc3cccc(Br)c3)c2c1`, for which the Potency entry in assay [1] and in assay [2] was “inactive” each time.

For `N#Cc1nc(Nc2cc(F)cc(F)c2)c2ncn(CCCO)c2n1`, the Potency entry in assay [1] and in assay [2] was “inactive” throughout.

`O=S(=O)(c1ccc2c(c1)OCCO2)N1CCN(S(=O)(=O)c2c(Cl)cc(C(F)(F)F)cc2Cl)CC1`: the Potency entry in assay [1] and in assay [2] was “inactive” each time.

Take `COc1ccc(-c2ccc3ncnc(NCc4cccs4)c3c2)cc1`: the Potency result in assay [1] and in assay [2] was “inactive” throughout.

Regarding `O=C(O)c1c(-c2ccccc2)no[n+]1[O-]`, the Potency result in assay [1] and in assay [2] was “inactive” in each case.

For `COc1cc(Cl)c(C)cc1NC(=O)C(OC(=O)CNC(=O)c1ccccc1)c1ccccc1` (stereo unspecified), the Potency entry in assay [1] and in assay [2] was “inactive” each time.

With `Cc1cc(C)n2ncc(C(=O)NC3CCC(C(C)(C)C)CC3)c2n1` (stereo unspecified), the Potency entry in assay [1] and in assay [2] was “inactive” throughout.
